The nature of the test: growth rescue of sdo1-depleted yeast, primary screen, S. cerevisiae, bone marrow failure model (AID 817).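 Further: z-score against mean and SD of all compound wells on the same plate.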 Particulars: S. cerevisiae sdo1-depleted JHY4D growth rescue, at 10 µM, stronger effect = higher value, pdr5 snq2 efflux-pump mutant strain.
Setting [1] is: OD600, measured here: growth rescue at 24 h.

Screen size: about 140,000 compounds; about 300 (0.21%) were called active.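 How the source made its calls: active means z-score above 3 at both the 24 hr and the 30 hr optical density reads; inactive means the rest, inconclusive results apart.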 Only a selection was taken, and actives are over-represented in it overall.

Consider `CCOc1cccc(OCCCOc2cccc3cccnc23)c1`, for which the z-score runs as follows: (OD600 30 h) -1.11 (inactive); under setting [1], -0.59.

For the compound `COc1ccccc1N1CCN(C(=O)C(=O)N/N=C/c2ccccc2F)CC1`, the z-score runs as follows: (OD600 30 h) 1.25 (inactive); under setting [1], 0.28.

Turning to `NS(=O)(=O)c1cc(C(=O)NCCOc2ccccc2)c(Cl)cc1Cl`, the z-score by setting is: (OD600 30 h) -0.22 (inactive); under setting [1], -0.02.

With `COc1cc(OC)nc(NC(=O)CCl)n1`, the z-score was -0.13 (inactive) (OD600 30 h) and -1.15 under setting [1].

Regarding `COc1ccc(NC(=O)CC2C(=O)OCC3CCCCN32)cc1Cl` (centres undefined), the z-score was 0.14 (inactive) (OD600 30 h) and -0.04 under setting [1].

For `CCn1c(SCC(=O)N/N=C/C=C/c2ccccc2[N+](=O)[O-])nnc1-c1ccccc1`, the z-score is 0.43 (inactive) (OD600 30 h) and -0.06 under setting [1].

Turning to `N#Cc1ccccc1NC(=O)COc1c(Br)cc(Br)c2cccnc12`, the z-score was 0.47 (inactive) (OD600 30 h) and 2.32 under setting [1].

Turning to `N#C/C(=C\C1=C(N2CCOCC2)C(=C\c2ccccc2)/CC1)C(=O)Nc1ccccc1F`, the z-score (OD600 30 h) was 0.41 (inactive) and the z-score under setting [1] is 2.72.

For `Cc1ccc2[nH]c(C(=O)O)c(NC(=O)c3ccccc3[N+](=O)[O-])c2c1`, the z-score by setting is: (OD600 30 h) 1.28 (inactive); under setting [1], 1.83.

Consider `CN(C)C(CNC(=O)c1ccc(S(=O)(=O)NCc2ccco2)cc1)c1ccccc1` (centres undefined), for which the z-score (OD600 30 h) is 0.96 (inactive) and the z-score under setting [1] was 0.68.

For `CCOc1ccc(C(=O)NC(=S)Nc2ccc(N3CCOCC3)c(Cl)c2)cc1[N+](=O)[O-]`, the z-score (OD600 30 h) is -1.76 (inactive) and the z-score under setting [1] is -1.28.

Consider `CCC(C)C(=O)Nc1cc([N+](=O)[O-])ccc1Cl` (centres undefined), for which the z-score was 0.25 (inactive) (OD600 30 h) and -0.26 under setting [1].

Regarding `C=CCOc1c(Br)cc(/C=N\n2nnnc2N)cc1OC`, the z-score runs as follows: (OD600 30 h) 0.16 (inactive); under setting [1], 0.27.

For `CCOc1cc(NC(=S)NCCCOC)c(OCC)cc1NC(=O)c1ccco1`, the z-score was 0.22 (inactive) (OD600 30 h) and -0.09 under setting [1].

With `COCCn1c(=O)[nH]c(=O)c2cc(C(=O)c3cc(OC)ccc3O)cnc21`, the z-score reads like this: (OD600 30 h) 0.16 (inactive); under setting [1], 0.23.

For `COC(=O)c1cc(C(=O)N(Cc2ccccc2)c2ccccn2)cc([N+](=O)[O-])c1`, the z-score was -0.07 (inactive) (OD600 30 h) and -0.08 under setting [1].

On to `COc1ccc(/C(C)=N/Nc2cc(C(F)(F)F)ccc2Cl)c(OC)c1`, for which the z-score is, setting by setting: (OD600 30 h) -0.18 (inactive); under setting [1], -0.33.

On to `CCOc1cccc2c1OC1(CCCCC1)N1N=C(c3cccnc3)CC21` (centres undefined), for which the z-score was 13.5 (active) (OD600 30 h) and 3.28 under setting [1].

As for `COc1ccc2c(Cl)c(-c3nnco3)sc2c1`, the z-score reads like this: (OD600 30 h) -1.26 (inactive); under setting [1], -0.79.

On to `CC(C)(C)CC(C)(C)NCC(O)COCCOc1ccc(Br)cc1` (centres undefined), for which the z-score (OD600 30 h) is -1.47 (inactive) and the z-score under setting [1] is -1.24.

As to `Cc1cc(OCCN2CCCC2)cc(C(C)C)c1`, the z-score was -1.32 (inactive) (OD600 30 h) and -1.82 under setting [1].

As for `O=S(=O)(/N=C(/Nc1ccccn1)c1ccccc1)c1ccc(Cl)cc1`, the z-score by setting is: (OD600 30 h) 5.14 (active); under setting [1], 4.98.

Regarding `COCCn1c(=NC(=O)c2ccccc2[N+](=O)[O-])sc2cc(S(C)(=O)=O)ccc21`, the z-score (OD600 30 h) was -0.84 (inactive) and the z-score under setting [1] is -0.91.

As for `c1ccc(C2CNCc3c2ccc2ccccc32)cc1` (centres undefined), the z-score (OD600 30 h) was -0.88 (inactive) and the z-score under setting [1] is -1.37.

Take `CCCn1c(=O)c2c(C(F)(F)F)cc(-c3cccs3)nc2n(CCC)c1=O`: the z-score was 1.32 (inactive) (OD600 30 h) and 2.13 under setting [1].

For the compound `Cc1ccc(C)c(OCC(=O)N2CCN(C(=O)c3ccco3)CC2)c1`, the z-score is, setting by setting: (OD600 30 h) 2.17 (inactive); under setting [1], 2.

Take `Cc1c(C(=O)NCCCc2ccccc2)cccc1[N+](=O)[O-]`: the z-score is -0.72 (inactive) (OD600 30 h) and -1.83 under setting [1].

For the compound `COc1ccc(C(=O)NC2(C(F)(F)F)NC(=O)N(CCCc3ccccc3)C2=O)c(OC)c1OC` (centres undefined), the z-score reads like this: (OD600 30 h) -0.49 (inactive); under setting [1], 0.17.

In the case of `O=C(NNC1=NCCC1)c1cccc(S(=O)(=O)N2CCCCC2)c1`, the z-score reads like this: (OD600 30 h) 1.39 (inactive); under setting [1], 1.17.

Turning to `Cc1ccccc1C1=NC(C(F)(F)F)(C(F)(F)F)c2c(n(-c3ccc(F)cc3)c(=O)[nH]c2=O)N1`, the z-score is 0.91 (inactive) (OD600 30 h) and 1.23 under setting [1].

Take `O=C1NC(c2ccccc2)CCC1(Cl)Cl` (centres undefined): the z-score runs as follows: (OD600 30 h) 0.83 (inactive); under setting [1], -0.01.

With `Cc1ccc(Nc2ccc(C(N)=O)cc2[N+](=O)[O-])cc1`, the z-score runs as follows: (OD600 30 h) 0.35 (inactive); under setting [1], 0.28.

The values above are taken from PubChem BioAssay AID817 (Emory University Molecular Libraries Screening Center, 2007).
